Screening results: PubChem BioAssay, National Center for Advancing Translational Sciences (NCATS)
In the library only some 5.5% were active in any assay of this set; here they are far more common.
MBNL1 CUG block – inhibitors of human MBNL1 binding to CUG repeat RNA; Potency, µM (titrated, usually from 57.5 µM), without a hit: at the top dose activity change, negative = inhibition, most hits filed as inhibitors; Q9NR56; TR-FRET MBNL1-His/biotin-(CUG)12 binding, 665/545 ratio; actives 0.036% (n = 280,000); AID 2675; active = well fitted inhibition curve with a large enough effect in the signal ratio, with a control signal flat, not every such curve was filed as active; inconclusive = small, poorly fitted or top-dose-only effect, or effect the other way, or a change in a side signal; inactive = no such curve, though single readings can be large or run the other way; the % refers to the signal ratio; also: potency is read from the fitted curve at half-maximal effect; % is scaled to controls: 0 for no effect and ±100 for the full control effect
Target sequence (Q9NR56 whole entry, looked up): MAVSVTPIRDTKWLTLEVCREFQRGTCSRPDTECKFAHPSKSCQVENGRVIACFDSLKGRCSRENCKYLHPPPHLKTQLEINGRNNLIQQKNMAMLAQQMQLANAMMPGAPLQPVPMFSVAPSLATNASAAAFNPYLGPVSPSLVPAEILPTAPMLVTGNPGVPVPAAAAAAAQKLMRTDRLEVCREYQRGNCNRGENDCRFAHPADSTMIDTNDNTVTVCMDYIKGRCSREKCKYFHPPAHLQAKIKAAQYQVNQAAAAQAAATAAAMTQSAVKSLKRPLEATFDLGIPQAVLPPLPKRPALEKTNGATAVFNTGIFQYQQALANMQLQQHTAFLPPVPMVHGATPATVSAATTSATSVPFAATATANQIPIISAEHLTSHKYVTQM
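His-tagged MBNL1 binding to biotinylated (CUG)12 RNA was measured by TR-FRET using terbium anti-His antibody (0.055 ng/ul final) and streptavidin-XL665 (5 nM final). Compounds were titrated 92 nM to 58 uM; 60 min at room temperature.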
Gal4-VP16 FLuc – counter-screen for ROR gamma inhibitors: Gal4-VP16 reporter; Drosophila S2 Gal4-VP16 UAS-luciferase, luminescence, 20 h; Potency, µM (series often up to 53.6 µM), for inactives: at the highest dose activity, negative = inhibition, most hits filed as inhibitors; actives 3.5% (n = 310,000); AID 2546;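 also: Gal4-VP16 expression switched on by copper sulfate through the metallothionein promoter; potency is read from the fitted curve at half-maximal effect; % is scaled to controls: 0 for no effect and ±100 for the full control effect; nearly all actives have a fitted effect of over 50% in size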
CBFb-RUNX1 inh – CBF-beta/RUNX1 interaction disruption | Q01196+Q13951 | AlphaScreen CBFb-His/RUNX1-biotin binding, biochemical | Potency, µM (series often up to 59.8 µM), inactives show top-dose activity, negative = inhibition, usual class: inhibitors | 230,000 tested, under 10 active; also: % of control where 0% means no effect
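Room-temperature protein-protein interaction test with 30 nM each of His-tagged CBF-beta and biotinylated RUNX1, 15 min with compound, then 90 min with nickel plus streptavidin beads. Signal read in AlphaScreen mode.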
RORg inh – blocks mouse ROR gamma transcriptional activity. P51450. Drosophila S2 Gal4-RORgamma UAS-luciferase reporter, 20 h. Potency, µM (highest dose often 53.6 µM), for inactives: at the highest dose activity change, negative = inhibition, usual class: inhibitors. actives 5.4% (n = 310,000). AID 2551; also: potency is read from the fitted curve at half-maximal effect; % is scaled to controls: 0 for no effect and ±100 for the full control effect; nearly all actives have a fitted effect of over 60% in size
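Luminescence from a UAS-regulated Photinus luciferase reporter in stably transfected Drosophila Schneider cells is measured; decreased signal marks ROR gamma inhibition. Fusion expression is induced by 700 uM copper sulfate for 20 hr.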
CtBP-E1A inh – CtBP/E1A binding inhibition; actives 0.49% (n = 340,000); activity change, % (concentration not given with the values); AlphaScreen GST-E1A/His-CtBP binding, 1536-well; active compounds read low; in the data active = activity change below about -65%; inconclusive = mostly about -30% to -63%; also: % is scaled to controls: 0 for no effect and ±100 for the full control effect
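Steps: dispense buffer (Tris pH 8.0, NaCl 300 mM, TCEP 1 mM, BSA, Tween 20); add 5X protein mix (GST-E1A, His-CtBP, 125 nM each); pin 23 nL compound; 2 h at 37 °C, dark; add 5X beads (50 ug/mL); 1 h; read.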
Six1-Eya2 blk – blocks human Six1 binding to Eya2 | AID 651725 | activity change, % (test concentration not listed) | actives 0.56% (n = 360,000) | AlphaScreen GST-Six1/His-Eya2 binding, biochemical; active compounds read low; in the data active = activity change below about -65%; inconclusive = mostly about -30% to -63%; also: % is scaled to controls: 0 for no effect and ±100 for the full control effect
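GST-Six1 + His-Eya2 (5X stock: 250/500 nM); Tris pH 8.0, 300 mM NaCl, 0.05% BSA, 0.02% Tween 20; GSH donor/Ni acceptor beads; 1 h 37 °C dark; AlphaScreen readout.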
Active calls of the source: *; ? = inconclusive; nt = no result given; [ ] = remark or other dose. Unless noted, calls follow the shape of the dose curve; as a rule, active = well fitted curve in the direction sought with a large enough effect; inconclusive = small, poorly fitted or top-dose-only effect, or another doubt; inactive = no such curve, though single readings can be large; an effect the other way counts as inactive or inconclusive.

SMILES	MBNL1 CUG block	Gal4-VP16 FLuc	CBFb-RUNX1 inh	RORg inh	CtBP-E1A inh	Six1-Eya2 blk
NNC(=S)NC1CC2CC1C1C=CCC21 (configuration not stated)	-3%	2.8µM*	-1%	0.45µM*	-4	-3
NS(=O)(=O)c1cccc(Nc2nc3ccccc3nc2NS(=O)(=O)c2ccc(Cl)cc2)c1	nt	nt	nt	nt	3	3
COCCNC(=S)N1CCc2cc(OC)c(OC)cc2C1COc1cc(C)cc(C)c1 (configuration not stated)	nt	22µM*	-6%	?	-27	-27
Clc1ccc(-c2csc3ncnc(NCCN4CCOCC4)c23)cc1	5%	-10%	-3%	-1%	0	-2
CCOC(=O)Cc1cc(=O)n2[nH]c(C)c(-c3ccc(OC)cc3)c2n1	4%	nt	-13%	-15%[0.365 µM]	-5	0
C/C(=N\NC(=O)CCCCCNC(=O)c1ccccc1)c1ccccc1O	2%	10µM*	9%	5µM*	-9	-14
S=C1NCN(Cc2ccco2)CN1c1cccc2ccccc12	nt	?	-2%	5µM*	-5	-5
COc1ccccc1CN(Cc1nc2ccccc2c(=O)[nH]1)C(=O)Nc1ccccc1	-5%	?	7%	10µM*	2	-6
C=CCn1c(SC(C)C(=O)NC2CC2)nnc1-c1ccoc1C (configuration not stated)	nt	nt	nt	nt	2	1
Nc1[nH]c(N=NC(=O)c2ccccc2O)c2ccccc12	14%	?	-16%	?	?	-78*
Nc1cc(OC(=O)c2c(F)cccc2Cl)nn1S(=O)(=O)c1ccccc1	-3%	-2%	nt	-17%	1	-9
COc1ccnc2c1c(=O)n(Cc1ccc(Cl)cc1)c(=O)n2C	14%	4%	nt	3%	nt	-1
CCOc1ccc(-n2ccn(CC(=O)NCCc3ccccc3)c(=O)c2=O)cc1	nt	nt	nt	nt	5	3
Cc1ccccc1NC(=O)CN1C(=O)c2cccnc2Oc2ccc(Cl)cc21	-10%	6%	nt	-4%	-12	-2
Cc1nc(C(F)(F)F)ccc1C(=O)Nc1ccc2ccccc2n1	-11%	20%	nt	?	0	-6
CCCOC1CCCN(C(=O)c2cc(COc3ccc(-n4cncn4)cc3)on2)C1 (configuration not stated)	-18%	-1%	nt	?	2	0
COc1cc2[nH]c(C(=O)N3CCC(Cc4ccccc4)CC3)cc2c(OC)c1OC	-2%	8%	nt	9%	-4	-15
CCOC(=O)N1CCN(S(=O)(=O)c2ccc(C(=O)Nc3nnc(C4CC4)o3)cc2)CC1	-12%	3.2µM*	?	1.8µM*	-8	-11
COc1ccc(NC(=O)C2C3C=CC4(O3)C2C(=O)N(CCCN2CCCC(C)C2)C4C(=O)NC2CCCCC2)cc1 (configuration not stated)	3%	4%	nt	-24%	-13	35
CSc1nc(-c2ccccc2)nc(C(C)C)n1	nt	nt	nt	nt	nt	19
O=C(Nc1nccs1)c1ccc(Cl)c([N+](=O)[O-])c1	?	4.5µM*	nt	6.3µM*	-8	-2
CC12CC3CC(C)(C1)CC(C(=O)NC(=S)N1CCCCC1)(C3)C2	-1%	?	1%	0.45µM*	9	-13
CC1(C)CC[C@]2(C(=O)n3ccnc3)CC[C@]3(C)[C@H](C(=O)C=C4[C@@]5(C)C=C(C#N)C(=O)C(C)(C)[C@@H]5CC[C@]43C)[C@@H]2C1	nt	nt	nt	nt	-21	-22
COc1ccccc1-c1cc(C(=O)Nc2cccnc2Cl)no1	?	-2%	nt	1%	2	0
COC(=O)C1=C(C(=O)OC)SC2(S1)C(C(=O)OC)=C(C(=O)OC)SC1=C2c2cccc(C)c2NC1(C)C	1%	?	-6%	5.6µM*	-22	-6
COc1ccc(C(=O)N/N=C/c2cc(Br)ccc2O)cc1OC	0%	4.5µM*	-20%	3.2µM*	-91*	-68*
CN(C)c1ccccc1-c1cc(NC=O)c2ncc(-c3cccc(C(F)(F)F)c3)n2c1	nt	nt	nt	nt	-72*	?
CC(C)(C)c1n[nH]c(=S)n(/N=C/c2cccs2)c1=O	?	16µM*	-1%	10µM*	-3	-16
